Assay results as given in PubChem BioAssay AID651593 (National Center for Advancing Translational Sciences (NCATS), 2012).
Where “and” joins values, the source holds several entries; their conditions need not be identical. Equal entries are not always repeated. The whole screen tested about 1,100 compounds, of which about 860 (78%) were called active. Another 19% or so got no clear call; they are omitted. The call rests on the fitted dose curve; in most records, active means well fitted activation curve with a large enough effect; inconclusive means small, poorly fitted or top-dose-only effect; inactive means flat fitted curve, though single readings scatter. The set was probably picked from earlier hits. The list shows a part of the results.

Experiment: qHTS of Nrf2 Activators: Hit Validation in Primary Assay; further: nearly all actives have a fitted effect of over 70% in size
Conditions: Nrf2/ARE reporter cell assay; Potency: activation; series mostly up to 46.1 µM
Summary of the method: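 Luminescence from Steady-Glo lysis reagent, read after 30 min, reported ARE-luciferase activity in AREc32_fluc stable cells. Compounds were tested at several concentrations, incubated 24 h at 37 °C with 5% CO2 following overnight seeding.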
Potency means the concentration at half of the fitted maximal effect.

SMILES	Potency
O=[N+]([O-])c1ccc(SCc2ccco2)cc1N1CCOCC1	2.31 µM (active)
Cc1nn(-c2cccc(C(F)(F)F)c2)c(=O)c2ccccc12	3.66 µM (active)
COc1ccccc1NC(=O)/C(C#N)=C/c1cccn1C	20.6 µM (active)
COc1ccc(C2CC(c3cccs3)=Nc3ccccc3S2)cc1OC (stereo not given)	20.6 µM (active)
Cc1ccc(Cc2c(-c3ccco3)nc3c(C)cc(Br)cn23)cc1	20.6 µM (active)
Cc1ccccc1NC(=O)/C(C#N)=C\c1ccsc1	3.66 µM (active)
COc1ccc(C)c2sc(NC(=O)CCS(=O)(=O)c3ccccc3)nc12	4.11 µM (active)
O=[N+]([O-])c1cccc2ccc(/C=C/c3ccc(Cl)cc3)nc12	1.16 µM (active)
Cc1ccc(-c2nc(C=Nc3ccc(O)cc3)c(O)o2)cc1	16.4 µM (active)
CC(=O)N(/N=C1\Sc2ccccc2C1=O)c1ccccc1	20.6 µM (active)
CN(N=Cc1ccccc1O)c1ccc2ccccc2n1	2.91 µM (active)
Cc1nc(/N=C(\N)NC(=O)c2ccccc2)nc2ccccc12	2.31 µM (active)
O=C(Nc1cccc(/C=C/c2ccccn2)c1)c1ccc(-n2cncn2)cc1	inactive
O=C(CN1CCCCC1)Nc1nnc(-c2ccccc2)s1	5.8 µM (active)
Cc1nc2sc(C(=O)c3ccccc3)c(N)c2c2c1CCCC2	3.66 µM (active)
O=C(CCS(=O)(=O)c1ccccc1)Nc1nc2ccc(F)cc2s1	18.4 µM (active)
O=C1CC(C(=O)Nc2ccc(Cl)c(Cl)c2)S/C(=N\N=C\c2ccco2)N1 (stereo not given)	0.731 µM (active)
CC(C)OC(=O)c1cn(-c2ccccc2)nc1-c1ccco1	6.51 µM (active)
O=c1cc(-c2ccccc2)oc2ccc(Cl)cc12	3.26 µM (active)
COc1ccc(OC)c(/C=C2\SC(=S)N(Cc3cccnc3)C2=O)c1	5.17 µM (active)
c1ccc(Cn2ncc3c(NCc4ccco4)ncnc32)cc1	2.06 µM (active)
C#CCSc1nc(-c2cccs2)ccc1C#N	4.61 µM (active)
c1ccc(Cc2c(-c3ccco3)nc3c4ccccc4ccn23)cc1	9.2 µM (active)
Cc1ccsc1/C=N/N=C1\C(=O)Nc2ccccc21	7.31 µM (active)
O=[N+]([O-])c1cc2c(cc1Br)-c1ccccc1C2	2.31 µM (active)

SMILES	Potency
Cc1ccc(C)c(-c2nnc(NC(=O)c3ccc([N+](=O)[O-])o3)o2)c1	2.91 µM (active)
COc1ccc2c(c1)C1=NN(/C(C)=C/C(C)=O)C(c3cccc(F)c3)C1CC2 (stereo not given)	5.8 µM (active)
COC(=O)c1ccccc1NC(=O)c1cc(-c2ccco2)on1	3.26 µM (active)
O=[N+]([O-])c1ccc(Cl)cc1N/N=C/c1ccncc1	0.731 µM (active)
O=[N+]([O-])c1cccc(-c2nc(-c3ccccn3)no2)c1	2.06 µM (active)
N/C(=N\OC(=O)c1cccc2ccccc12)c1ccc(Br)cc1	9.2 µM (active)
O=C(Nc1cccc([N+](=O)[O-])c1)Nc1cccs1	18.4 µM (active)
Cc1nc(-c2ccccn2)sc1C(=O)Nc1ccc(F)cc1	2.31 µM (active)
O=C(NCc1ccccc1)c1c(Cl)nc(Cl)c(Cl)c1Cl	2.91 µM (active)
CC1(C)CC[C@]2(C(=O)n3ccnc3)CC[C@]3(C)[C@H](C(=O)C=C4[C@@]5(C)C=C(C#N)C(=O)C(C)(C)[C@@H]5CC[C@]43C)[C@@H]2C1	0.092 µM (active)
O=C(Nc1ccc(OC(F)F)cc1)c1ncc(Cl)c(Cl)c1Cl	16.4 µM (active)
Nc1c(C(=O)Nc2ccccc2Br)sc2nc(-c3cccs3)ccc12	14.6 µM (active)
N#Cc1cnc2cc(-c3ccccc3)nn2c1N	6.51 µM (active)
c1ccc2c(c1)nnn2-c1ncnc2sccc12	13 µM (active)
C/C(=N\NC(=S)NCC(C)(C)C)c1cc(F)cc(F)c1O	inactive
O=C(/C=C/c1ccc2c(c1)OCO2)c1ccc(O)cc1O	14.6 µM (active)
O=C1/C(=C\c2ccco2)NC(=S)N1c1ccccc1	3.66 µM (active)
COc1ccc(Cl)cc1NC(=O)c1ccco1	4.61 µM (active)
COc1cc(/C=N/Nc2nc3ccccc3s2)ccc1OC(=O)c1ccccc1F	4.61 µM (active)
CC(=O)Cn1nnc2sc(-c3ccccc3)cc2c1=O	2.06 µM (active) and 5.8 µM (active)
O=C(Nc1cc(-c2nc3cc(Cl)ccc3o2)ccc1Cl)c1ccco1	1.3 µM (active)
Cc1ccc(Cn2c(/C=C/c3ccco3)nc3ccccc32)cc1	2.31 µM (active)
CC1=NC(=O)C(N=Nc2cccc(O)c2)N1c1ccccc1 (stereo not given)	7.31 µM (active)
CC(C)Cc1cc(-c2ccco2)c(C#N)c(N)n1	1.3 µM (active)
O=C1C(Cl)=C(N2CCN(c3ccccc3[N+](=O)[O-])CC2)C(=O)c2ccccc21	3.66 µM (active)

SMILES	Potency
CCc1cc2c(NCc3ccco3)ncnc2s1	3.66 µM (active)
Nc1c(C(=O)c2cccs2)oc2ccccc12	6.51 µM (active)
O=C(Nc1cc2nn(-c3ccccc3)nc2cc1Cl)c1ccco1	1.64 µM (active)
CCOc1ccccc1NC(=O)C1COc2ccccc2O1 (stereo not given)	4.61 µM (active)
Cc1nc2ccccc2c(=O)n1NCc1cc(Br)cs1	2.59 µM (active)
Cc1cccc(N=C2NC(=O)S/C2=C\c2ccco2)c1	3.26 µM (active)
Cc1cc(NC(=O)CC(C)(C)C)nc2c1c(=O)oc1ccccc12	3.66 µM (active)
Cc1ccc(C(=O)/C=C/c2ccc(-c3ccccc3[N+](=O)[O-])o2)cc1	2.06 µM (active)
COc1ccccc1NC(=O)c1cc(Cl)nc2ccccc12	5.17 µM (active)
O=c1cc(-c2ccccc2)nc2c(Cl)cc(Cl)cn12	3.66 µM (active)
C=CCSc1nccc(-c2cc(Cl)sc2Cl)n1	6.51 µM (active)
CCn1c(NC(=O)c2ccccc2)nc2ccccc21	3.66 µM (active)
O=[N+]([O-])c1ccccc1C=CC=NN=Cc1ccccc1O	3.26 µM (active)
COc1ccc(Cc2c(-c3ccccc3)nc3c4ccccc4ccn23)c(C)c1	6.51 µM (active)
COC(=O)CSc1nc2ccccn2c(=O)c1C=O	20.6 µM (active)
O=C(CSc1ncnc2c1oc1ccccc12)NCc1ccco1	13 µM (active)
[O-][n+]1onc2c1CCc1c-2nn(-c2ccccc2Cl)[n+]1[O-]	0.92 µM (active)
Cc1ccc(Sc2cnn(-c3ccccc3)c(=O)c2Cl)cc1	inactive
CCn1c(/C=C/c2ccccc2)nc2ccccc2c1=O	4.11 µM (active)
COc1ccc(-c2nnc3c4ccccc4c(C)nn23)cc1	3.66 µM (active)
O=C(NC(=S)Nc1cc([N+](=O)[O-])ccc1Cl)c1ccccc1	2.31 µM (active)
COC(=O)C1=C(C)N(C)C(=O)/C1=C\c1ccco1	2.06 µM (active)
CSc1nc(Oc2ccc3ccccc3c2)c2sccc2n1	5.8 µM (active)
CCn1c(NC(=O)c2cccs2)nc2ccccc21	5.17 µM (active)
CC(=O)Oc1ccc(-c2nc3c(C)cccc3c(=O)o2)cc1	9.2 µM (active)

SMILES	Potency
O=[N+]([O-])c1ccc(Cl)cc1C=NNc1ccccn1	3.26 µM (active)
Cn1ccsc1=NC(=O)c1ccc([N+](=O)[O-])o1	5.17 µM (active)
Cn1c(CC2C(=O)Nc3ccc(Br)cc32)nc2ccccc2c1=O (stereo not given)	inactive
Oc1ccc(Cl)cc1N=Cc1sc2ccccc2c1Cl	6.51 µM (active)
O=C1/C(=C/c2ccccc2O)SC(=S)N1Cc1cccnc1	4.61 µM (active)
c1ccc(C2=Nn3c(nnc3-c3ccco3)SC2)cc1	1.84 µM (active)
O=C(/C=C/c1ccco1)NC(=S)Nc1nc(-c2ccc(Cl)cc2)cs1	inactive
COc1cc(OC)c(OC)cc1/C=C1/Cc2ccccc2C1=O	8.2 µM (active)
S=c1[nH]nc(-c2ccccc2)n1/N=C/C=C/c1ccco1	inactive
CSc1ccc(-c2cc(=O)c3ccccc3o2)cc1	2.06 µM (active)
Fc1cccc(Cc2c(-c3ccco3)nc3ccc(Br)cn23)c1	20.6 µM (active)
COc1ccccc1CNC(=O)COC(=O)c1cc(-c2ccco2)nc2ccccc12	9.2 µM (active)
OCCC#Cc1c(-c2ccsc2)sc2ccccc12	2.31 µM (active)
CCCn1nc([N+](=O)[O-])c(C(C#N)c2nc3ccccc3s2)c(Cl)c1=O (stereo not given)	2.31 µM (active)
CC(/C=N/NC(=O)Cc1cccn1C)=C\c1ccco1	1.46 µM (active)
CCCn1c(-c2cccs2)nc2nc3ccccc3nc21	1.84 µM (active)
O=C(Nc1cccc([N+](=O)[O-])c1)c1[nH]ncc1Cl	5.8 µM (active)
c1ccc(-c2ccc3c(c2)NC(C2Nc4cc(-c5ccccc5)ccc4O2)O3)cc1 (stereo not given)	inactive
N#Cc1sc2nc(-c3ccccc3)cc(C(F)(F)F)c2c1N	2.59 µM (active)
CCn1c(/C=C/c2ccccc2[N+](=O)[O-])nc2ccccc2c1=O	3.66 µM (active)
CCOC(=O)c1ccc(NC(=O)c2nc(S(=O)(=O)Cc3ccccc3)ncc2Cl)cc1	3.66 µM (active)
O=c1oc2ccc(Cl)cc2nc1/C=C(\O)c1cccs1	14.6 µM (active)
CS(=O)(=O)Cc1nc2ccccc2oc1=O	20.6 µM (active)
O=C1Nc2ccccc2SC1=Cc1ccccc1	2.91 µM (active)
C[n+]1c2n(c3ccccc31)N=C(c1ccccc1)CS2	2.91 µM (active)
